Measurements: PubChem BioAssay (NCATS)
Records with an inconclusive call do not appear. Activity calls are given as the source filed them. Calls come from the whole dose curve; as a rule, active = well fitted cell-killing curve with a large enough effect; inconclusive = small, poorly fitted or top-dose-only effect; inactive = flat fitted curve, though single readings scatter.

assay: Cell Viability - H-4-II-E (AID 543); conditions: H-4-II-E rat hepatoma viability; series mostly up to 92.2 µM; activity change, negative = cytotoxic: at the top concentration; note: nearly all actives have a fitted effect of over 35% in size
From the text: NIH Chemical Genomics Center [NCGC]
NIH Molecular Libraries Screening Centers Network [MLSCN]
National Institutes of Environmental Health Sciences [NIEHS]
National Toxicology Program [NTP]
We have developed a 1536-well cell-based assay for quantitative high throughput screening (qHTS) against a number of cell lines to determine in vitro cytotoxicity of small molecules. This particular assay uses the H-4-II-E cell line which is derived from rat hepatoma.
NCGC Assay Protocol Summary:
The CellTiter-Glo luminescent cell viability assay (Promega) is a homogeneous method to measure the number of viable cells in culture. The end point readout of this assay is based on quantitation of intracellular ATP, an indicator of metabolic activity, using the luciferase reaction. Luciferase catalyzes the oxidation of beetle Luciferin to oxyluciferin and light in the presence of ATP. The luminescent signal is proportional to amount of ATP present.
Using the CellTiter-Glo luminescent cell viability assay, the amount of cellular ATP was measured in the H-4-II-E cell line with complete culture medium following compound treatment for 40 hours. The assay was performed in opaque white Kalypsys 1536-well plates. In the screen, tamoxifen and doxorubicin were used as positive controls. Library compounds were measured for their ability to cause acute toxicity in the cell line, as reflected by a decrease in intracellular ATP levels, in a concentration-dependent manner. […] AC50 values were determined from concentration-response data modeled with the standard Hill equation.
qHTS protocol fo CellTiter Glo H-4-II-E cellular assay
[Step] [Parameter] [Value] [Description]
1. Reagent; 5 uL; 1500 H-4-II-E cells/well
2. Time; 5 hr; 37 °C incubation
4. Controls; 23 nL; Tamoxifen 0.34 uM to 100 uM & Doxorubicin 0.02 nM to 100 uM
5. Time; 40 hr; 37 °C incubation
6. Reagent; 5 uL; CellTiter Glo reagent
7. Time; 20 min; Room Temperature
8. Detection; Luminescence; Viewlux plate reader
Keywords: cell viability, cytotoxicity, H-4-II-E cell line, luminescence, NTPHTS, NTPHTS_NCGC, NIEHS, EPA, DSSTox, MLSMR, MLSCN, NIH Roadmap, qHTS, NCGC
% is set by controls: 0 for no effect and ±100 for the full control effect; potency is the fitted concentration of half-maximal effect.

Row | SMILES | activity change, negative = cytotoxic | Potency
1 | C=CC(=O)OCC(CC)CCCC (stereo not given) | -6.26% (inactive) | 
2 | C=CC(=O)OC | -0.502% (inactive) | 
3 | Oc1ccc(Cl)c(Cl)c1 | -26.3% (inactive) | 
4 | O=[N+]([O-])c1ccc(Cl)c(Cl)c1Cl | 4.52% (inactive) | 
5 | CCC(Cl)[N+](=O)[O-] (stereo not given) | -6.04% (inactive) | 
6 | Nc1ccc(-c2ccc(N)c(Cl)c2)cc1Cl |  | 31.6 µM (active)
7 | O=[N+]([O-])/C=C/c1ccccc1 |  | 5.01 µM (active)
8 | C=CC=O | 2.53% (inactive) | 
9 | CN=C=O | -12.4% (inactive) | 
10 | Nc1ccc(-c2ccccc2)cc1 | -15.8% (inactive) | 
11 | CC(C)CC(C)N (stereo not given) | 0.217% (inactive) | 
12 | Brc1cccc(-c2ccccc2)c1 | 3.67% (inactive) | 
13 | CCC#N | 0.562% (inactive) | 
14 | Cl/C=C/Cl | -11.3% (inactive) | 
15 | CCCCCCCCCCCOC(=O)c1ccccc1C(=O)OCCCCCCCCCCC | -27.5% (inactive) | 
16 | [C-]1=CC=CC1.[C-]1=CC=CC1.[Cl-].[Cl-].[Ti+4] | -28.3% (inactive) | 
17 | Nc1cccc(Cl)c1 | -7.87% (inactive) | 
18 | CC(Cl)CCl (stereo not given) | 5.19% (inactive) | 
19 | C=CC(=O)OCC(C)C | 1.06% (inactive) | 
20 | ClC(Br)Br | -1.25% (inactive) | 

Row | SMILES | activity change, negative = cytotoxic | Potency
21 | OCCOCCO | -6.45% (inactive) | 
22 | COc1c(C(C)(C)C)cc([N+](=O)[O-])c(C)c1[N+](=O)[O-] | -10.5% (inactive) | 
23 | Oc1cc(Cl)cc(Cl)c1 | -18.4% (inactive) | 
24 | O=C(O)CCl | -5.67% (inactive) | 
25 | O=C(O)c1cccc(Cl)c1 | -4.08% (inactive) | 
26 | CCOC(=O)C1OC1(C)c1ccccc1 (stereo not given) | -4.63% (inactive) | 
27 | Cc1ccc(N)c(C)c1 | -1.57% (inactive) | 
28 | C=C(C)CCl | -2.69% (inactive) | 
29 | CN(C)N=O | 3.35% (inactive) | 
30 | CC(C)(Cl)Cl | -3.44% (inactive) | 
31 | CSSC | -11.2% (inactive) | 
32 | CC(C)Br | -3.28% (inactive) | 
33 | Cc1cc(C)cc(OP(=O)(Oc2cc(C)cc(C)c2)Oc2cc(C)cc(C)c2)c1 | -25% (inactive) | 
34 | CCOP(=S)(OCC)SCCSCC | 2.12% (inactive) | 
35 | Cc1cccc(N)c1C | -1.09% (inactive) | 
36 | Nc1ccc2ccccc2c1 | -6.68% (inactive) | 
37 | CC(=O)[O-].CC(=O)[O-].CC(=O)[O-].[Cr+3] | -4.63% (inactive) | 
38 | COc1ccc(C=O)cc1 | 2.72% (inactive) | 
39 | CC(C)[C@]12CC(=O)[C@H](C)[C@H]1C2 | -2.02% (inactive) | 
40 | c1ccc(OCC2CO2)cc1 (stereo not given) | -3.82% (inactive) | 
